Compound activity as filed in PubChem.
GAA850 FXN act – frataxin GAA850 promoter activation; AID 540364; 0.56% of 360,000 active; activation, % at 6 µM; HEK293 lucGAA850 FXN promoter luciferase reporter, 24 h; percent of 10 µM SAHA response;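 active means activation above the average of all compounds screened plus 3 SD, cutoff fixed separately per campaign, cut at about 7.5% in these data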;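 further: 0% = DMSO wells and 100% = 10 µM SAHA wells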
NR0B1 inh – inhibitors of human orphan nuclear receptor DAX1 (NR0B1) | AID 504766 | P51843 | inhibition, % at 6.75 µM | 0.99% of 340,000 active | HEK293 Gal4-DAX1 luciferase reporter, luminescence;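 active means inhibition above the mean over all tested compounds plus 3 SD, cut at about 4.2% in these data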;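 further: 0% = DAX1-transfected cells with DMSO and 100% = empty-vector control cells with DMSO; inhibition shows as a rise in luminescence from relieved DAX1 repression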
AHR activator – activators of human aryl hydrocarbon receptor. AHR-responsive luciferase reporter cells, luminescence. activation, % at 5 µM. 2.5% of 320,000 active; in the data active means activation above about 47%;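 further: 0% = vehicle wells and 100% = reference agonist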
HSF-1 act – increases HSF-1 driven luciferase reporter signal. NIH3T3-HGL HSF-1 luciferase reporter, MG132, 8 h; 100% = twice DMSO control signal. activation, % at 9 µM. 1.7% of 300,000 active. AID 504408;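 active means mean replicate activation of at least 50% with a set share of replicates each reaching 50%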;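 further: 0% = median of the neutral control wells and 100% = twice that signal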
HSF1 inh – HSF1 inhibition | activity change, negative = inhibition, % at 7.5 µM (by protocol) | AID 2098 | NIH3T3-HGL HSE-luciferase, MG132-induced, luminescence 8 h; hits give low values | 0.77% of 300,000 active;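 active means more than half of replicate wells show activity change below -50%, luminescence cut by over half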;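 further: luciferase reports HSF-1 transcriptional activity via heat shock element; 0% = median of DMSO wells and -100% = zero luminescence signal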
Active calls of the source: *. Rows were chosen to be rich in hits. Some 5.4% of all compounds tested hit in one or more screens of this group.

Screening O=C(Nc1nccs1)c1ccc(-c2ccc(F)cc2)o1 returned GAA850 FXN act 2, NR0B1 inh 1, AHR activator 4, HSF-1 act 73* and HSF1 inh 26.
O=C(Nc1ccc(NC(=O)c2ccc(Cl)cc2Cl)cc1)c1ccc2c(c1)OCO2 was read as GAA850 FXN act -3, NR0B1 inh -2, AHR activator -1, HSF-1 act 4 and HSF1 inh -10.
For CSC(=NC#N)N1CCN(c2ccc(Cl)cc2)CC1 the results were GAA850 FXN act 4, NR0B1 inh 0, AHR activator 73*, HSF-1 act 56* and HSF1 inh 27.
Screening O=[N+]([O-])c1ccc(N/N=C/c2c[nH]c3ccccc23)cc1 returned GAA850 FXN act -2, NR0B1 inh -1, AHR activator 1, HSF-1 act 155* and HSF1 inh 103.
COC(=O)C1(Cc2ccc(O)cc2)OC(=O)C(O)=C1c1ccc(O)cc1 (centres undefined) was read as GAA850 FXN act 3, NR0B1 inh 7.4*, AHR activator -1, HSF-1 act 5 and HSF1 inh -7.
Screening O=C(CSc1ncc(-c2ccccc2)n1-c1ccccc1)NCc1ccco1 returned GAA850 FXN act -1, NR0B1 inh 2, AHR activator -1, HSF-1 act -1 and HSF1 inh 5.
Screening CSS(=O)(=O)c1cccc2cccnc12 returned GAA850 FXN act 0, AHR activator 2, HSF-1 act 78* and HSF1 inh 54.
For c1ccc(-c2nc3ccccn3c2-c2ccccc2)cc1 the results were GAA850 FXN act 2, NR0B1 inh -1, AHR activator 3, HSF-1 act 20 and HSF1 inh 0.
For O=C1CC(C(=O)Nc2ccccc2)S/C(=N\NC(=O)c2ccccc2Cl)N1 (centres undefined) the results were GAA850 FXN act -1, NR0B1 inh 4.3*, AHR activator 4, HSF-1 act 12 and HSF1 inh 3.
For CN(C(=O)CSc1nc2ccccc2c(=O)n1C)C1CCS(=O)(=O)C1 (centres undefined) the results were GAA850 FXN act 2, NR0B1 inh -2 and AHR activator 0.
Screening COc1ccc(C(CNC(=O)C(C)Oc2ccc(Br)cc2)N2CCOCC2)cc1 (centres undefined) returned GAA850 FXN act 1, NR0B1 inh 0, AHR activator 49*, HSF-1 act 5 and HSF1 inh 2.
For CNC(=O)Nc1ccc(C2SCCS2)cc1 the results were GAA850 FXN act 2, NR0B1 inh 2, AHR activator 5, HSF-1 act 31 and HSF1 inh 8.
Screening O=C(NC1CCCCC1)c1cnn2c(C(F)(F)F)cc(-c3ccco3)nc12 returned GAA850 FXN act 7, NR0B1 inh 1, AHR activator 5, HSF-1 act 70* and HSF1 inh 19.
O=Cc1ccccc1OCc1ccc2c(c1)OCO2 was read as GAA850 FXN act 3, NR0B1 inh 4.5*, AHR activator 39, HSF-1 act 35 and HSF1 inh 4.
For CCOc1ccccc1C(=O)Nc1nnc(C(C)C)s1 the results were GAA850 FXN act 2, NR0B1 inh 2, AHR activator 57*, HSF-1 act 8 and HSF1 inh 7.
`O=C(OCc1csc(Nc2ccccc2)n1)c1ccc(Cl)cc1` gave GAA850 FXN act 1, NR0B1 inh 1, AHR activator 7, HSF-1 act 1 and HSF1 inh -6.
O=C(Cc1ccc(S(=O)(=O)N2CCOCC2)s1)Nc1cc(Cl)ccc1Cl was read as GAA850 FXN act -1, NR0B1 inh 1 and AHR activator 92*.
CC1CCC(NC(=O)C(C)N2C(=O)C3CCCCC3C2=O)CC1 (centres undefined) was read as GAA850 FXN act 0, NR0B1 inh 1 and AHR activator 1.
For Cc1c(C(=O)Nc2c(C)n(C)n(-c3ccccc3)c2=O)oc2ccc(Cl)cc12 the results were GAA850 FXN act 3, NR0B1 inh 0, AHR activator 51*, HSF-1 act 5 and HSF1 inh -3.
For COc1ccc(-c2nc3ccccn3c2NC2CCCCC2)cc1SC1CCCCC1 the results were GAA850 FXN act 1, NR0B1 inh 0, AHR activator 11, HSF-1 act 0 and HSF1 inh 7.
Cc1cc(Cl)c(OCCCCNC(C)(C)C)c(Br)c1 was read as AHR activator 6, HSF-1 act 8 and HSF1 inh -8.
`Cc1csc2ncc(C(=O)NCc3ccccc3Cl)c(=O)n12` gave GAA850 FXN act 2, NR0B1 inh 1, AHR activator 45, HSF-1 act 1 and HSF1 inh 5.
